GBA mod: alters purified human glucocerebrosidase activity; actives 1.1% (n = 48,000); purified enzyme, resorufin glucoside fluorescence (screen aimed at inhibitors), 20 min; P04062; Potency, µM; in the data active = potency below about 15 µM; inconclusive = mostly about 16 µM to 33 µM;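 note: the screen sought inhibitors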
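Wild-type enzyme at 0.2 nM final in 50mM citric acid/KH2PO4, 10mM sodium taurocholate, 0.01% tween-20, pH 5.9, with resorufin beta-D-glucopyranoside at 30 uM final. Compounds titrated, 20 min at RT, red fluorescence read; AC50 from titration.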
Bst PK mod: alters activity of Bacillus stearothermophilus pyruvate kinase; actives 1.2% (n = 51,000); purified pyruvate kinase, luminescence ATP production; ribose 5-phosphate activator present at AC10; Potency, µM; AID 361; in the data active = potency below about 11 µM; inconclusive = mostly about 12 µM to 25 µM;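 the screen sought inhibitors and activators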;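 note: scaled between full activation by ribose 5 phosphate and full inhibition by luteolin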
TSHR agonist: TSH receptor (human) agonism | HEK293-CNG-TSHR cells (CNG channel as cAMP sensor), membrane potential dye, cAMP | Potency, µM (highest dose often 57.1 µM), for the others: at the highest dose activation, hits mostly activators | actives 0.48% (n = 73,000); active = well fitted activation curve with a large enough effect in the main read-out, with a control signal flat, not every such curve was filed as active; inconclusive = small, poorly fitted or top-dose-only effect, or a change in a side signal; inactive = no such curve, though single readings can be large or run the other way; % of control where 0% means no effect;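 note: the control signal comes from parental cells without the receptor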
Target sequence (P16473 whole entry, looked up): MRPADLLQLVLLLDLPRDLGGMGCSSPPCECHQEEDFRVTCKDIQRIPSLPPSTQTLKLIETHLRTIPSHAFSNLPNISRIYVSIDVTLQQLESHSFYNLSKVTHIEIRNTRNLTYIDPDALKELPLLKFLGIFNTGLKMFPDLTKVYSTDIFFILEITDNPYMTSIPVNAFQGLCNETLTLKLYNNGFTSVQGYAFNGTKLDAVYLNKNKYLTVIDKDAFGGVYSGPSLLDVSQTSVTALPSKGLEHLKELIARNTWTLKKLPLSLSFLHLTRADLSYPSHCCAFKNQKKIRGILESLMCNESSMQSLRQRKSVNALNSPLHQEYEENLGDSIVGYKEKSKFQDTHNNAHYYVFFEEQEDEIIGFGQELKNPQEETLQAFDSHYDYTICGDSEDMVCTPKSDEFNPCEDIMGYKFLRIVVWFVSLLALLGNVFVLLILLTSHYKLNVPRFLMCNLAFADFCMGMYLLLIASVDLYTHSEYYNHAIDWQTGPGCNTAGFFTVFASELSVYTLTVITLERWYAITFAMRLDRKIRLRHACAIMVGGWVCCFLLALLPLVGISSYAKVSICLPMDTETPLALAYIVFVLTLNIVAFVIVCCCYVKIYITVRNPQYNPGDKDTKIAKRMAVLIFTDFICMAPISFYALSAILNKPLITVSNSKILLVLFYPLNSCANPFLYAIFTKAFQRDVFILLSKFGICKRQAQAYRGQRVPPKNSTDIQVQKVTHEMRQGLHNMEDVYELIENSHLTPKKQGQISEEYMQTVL
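HEK 293 cells stably expressing TSHR and a modified CNG channel, with CNG-only parental cells as counterscreen, were preloaded 60 min at room temperature with membrane potential dye containing 100 uM RO 20-1724. Compound exposure was 30 min, and depolarization was read as fluorescence at 590 nm.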
HEK293 cAMP ctrl: counter-screen for TSHR agonists: cAMP increase in parental HEK293; parental HEK293 CNG cAMP sensor, membrane potential fluorescence; Potency, µM (titrated, usually from 57.1 µM), for the others: at the highest dose activation, actives largely listed as activators; actives 2.5% (n = 73,000); active = well fitted activation curve with a large enough effect; inconclusive = small, poorly fitted or top-dose-only effect; inactive = no such curve, though single readings can be large or run the other way; note: % of control where 0% means no effect; nearly all actives have a fitted effect of over 55% in size
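Counterscreen for endogenous-receptor signalling: CNG-channel HEK 293 cells report cAMP rise by membrane depolarization. After 60 min dye equilibration with 100 uM RO 20-1724, compounds incubated 30 min before bottom-read fluorescence at 590 nm.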
Numbers without * were called inactive; i = inactive; ? = inconclusive; / = no result given; [ ] = remark or other dose. This is a sample that favours compounds with a hit; in the whole collection about 4% have one here. Potency is the fitted concentration of half-maximal effect.

SMILES	GBA mod	Bst PK mod	TSHR agonist	HEK293 cAMP ctrl
O=C(CN(C(=O)CNS(=O)(=O)c1ccccc1)c1ccc2c(c1)OCCO2)NC1CCCCC1	12*	>57	2%	12%
Cc1cc(C)c2c(CC(=O)NCc3ccco3)coc2c1	>77	>57	32µM*	17%
O=C(Cc1cccs1)N1CCN(c2ccccn2)CC1	/	/	-2%	-4%
COC(=O)[C@@]1(Cc2ccc(F)cc2)[C@H]2c3cc(C(=O)N4CCCC4)n(CCc4c[nH]c5cc(F)ccc45)c3C[C@H]2CN1C(=O)c1ccccc1	/	/	-1%	7%
O=C1N/C(=C\c2ccccc2)c2ccccc21	>77	5.6*	17%	18%
COc1ccc(OC)c(C(=O)Cn2nnc3ccccc3c2=O)c1	>77	>57	1%	8%
COc1cc(S(=O)(=O)N2CCCCCC2)c(OC)cc1Br	/	/	?	16µM*
[O-][n+]1c(CN2CCCCC2)nc2cccc3c2c1-c1ccccc1-3	/	/	3%[11.4 µM]	-4%[11.4 µM]
Cc1ccc(N(CC(=O)N2CC(=O)Nc3ccccc32)S(=O)(=O)c2ccc3c(c2)OCCO3)cc1	i	>57	7.9µM*	10%
CCOc1cccc2cc(-c3csc(NC(=O)CCC(=O)N4CCN(C)CC4)n3)c(=O)oc12	12*	/	6%	13%
Cc1ccc(N(C(=O)Cn2nnc3ccccc32)C(C(=O)NCc2ccco2)c2ccc(C)o2)cc1 (stereo unspecified)	/	>57	?	?
Cc1ccc(C(C(=O)NCc2ccco2)N(CCc2ccccc2)C(=O)Cn2nnc3ccccc32)o1 (stereo unspecified)	/	>57	?	13µM*
CC(C)=C[C@H]1[C@@H](COC(=O)c2cc3c(cc2Cl)OCO3)C1(C)C	/	/	5%[11.4 µM]	13%[11.4 µM]
CCN(CC)S(=O)(=O)c1ccc(S(=O)(=O)Nc2cc3c(cc2C(C)=O)OCO3)cc1	15*	>57	?	?
Cc1ccc2[nH]c3c(c2c1)CCC3=O	>77	>57	9%	5%
O=c1[nH]ncc2ccccc12	/	/	0%	8%
OC[C@@H](O)[C@@H](O)[C@@H](O)[C@@H](O)c1nc2ccc(Cl)cc2[nH]1	/	/	5%[11.4 µM]	3%[11.4 µM]
O=C(CN1CCN(Cc2ccccc2)C1=O)NCc1ccc(Cl)cc1	>77	>57	0%	5%
CCNc1oc(COc2cccc(C)c2)nc1C#N	>77	>57	?	?
O=S(=O)(Nc1ccc(-c2cn3ccsc3n2)cc1)c1ccc2c(c1)OCCO2	15*	>57	/	24%
O=C(NC1=NCCS1)C12CC3CC(C1)CC(C(=O)NC1=NCCS1)(C3)C2	>77	>57	3%	-5%
COc1ccc2c(c1)sc1nc(-c3ccccc3)cn12	/	0.055*	?	?
OC(CCN1CCOCC1)(c1ccc(Cl)cc1)C1CCCCC1 (stereo unspecified)	i	>57	?	16µM*
CCSc1nc2c([nH]c3ccccc32)c(=O)n1C	/	/	4%	2%
Cc1ccc2[nH]c3c(c2c1)CCc1cn[nH]c1-3	>77	8.7*	-35%	-7%
SMILES	GBA mod	Bst PK mod	TSHR agonist	HEK293 cAMP ctrl
c1ccc(-c2nc(NCC3CCCO3)c3ccccc3n2)nc1 (stereo unspecified)	/	>11	/	/
COc1ccc(OC)c(NC(=O)c2cc3ccccc3o2)c1	?	/	?	32µM*
N#CC(=C1CCCC1)c1nc(-c2ccccc2O)cs1	>77	7.7*	?	?
CCN1C(=O)[C@@H]2[C@H]3C(=CC[C@H]2C1=O)C(=O)[C@H]1OC1[C@H]3O (stereo partly specified)	/	/	-8%[11.4 µM]	6%[11.4 µM]
Cc1ccc([C@@H](O)c2cnc(C)n2Cc2ccccc2)cc1	/	/	0%[11.4 µM]	8%[11.4 µM]
COc1ccc(-n2c(/C=C(\C)O)nc(=O)c3c(C)cc(C)nc32)cc1	?	>57	?	25µM*
Cc1noc(C)c1CSc1nnc(-c2ccccc2F)n1CCc1ccccc1	>77	>57	?	10µM*
COc1ccc(C2C(C(=O)Nc3cc(C)on3)c3ccccc3C(=O)N2C)cc1 (stereo unspecified)	>77	>57	?	?
COC(=O)c1ccc(C(NC(=O)OCc2ccccc2)/C(C)=C/[C@@H](C)C(=O)NC2CCCCC2)cc1 (stereo partly specified)	/	/	?	16µM*
CC(CCN)(CCN)[N+](=O)[O-]	/	/	6%[11.4 µM]	8%[11.4 µM]
COc1ccc(-c2cc(-c3ccccc3O)[nH]n2)cc1OC	/	/	5%	5%
COc1ccc(CNc2ccnc(-c3ccc(C(=O)N(C)C)cc3)n2)c(OC)c1	/	/	?	0.79µM*
Cc1ccc(Cn2nnc3c(=O)n(Cc4cccc(C)c4)cnc32)cc1	>77	>57	?	?
N#Cc1nc(COc2ccc(Cl)cc2)oc1NCc1ccc2c(c1)OCO2	>77	>57	?	10µM*
CC(C)CNc1nc(N)[nH]c(=O)c1NC=O	/	/	-3%[11.4 µM]	1%[11.4 µM]
COCC(C)Nc1ncnc2c1cnn2-c1ccc(Cl)cc1 (stereo unspecified)	/	11*	/	/
Cc1ccc(S(=O)(=O)N(CC(=O)O)c2ccc(Cl)cc2)cc1	/	/	1%	11%
CN(Cc1ccco1)c1ccnc(-c2ccoc2)n1	/	/	-1%	-12%
CCCCCNC(=O)c1ccc2c(=O)n(CC3CCCO3)c(=O)[nH]c2c1 (stereo unspecified)	11*	>57	-5%	3%
CC(C)=CC(=O)Nc1ccccc1C(N)=O	>77	>57	-8%	4%
CCCn1c2ccccc2c2nc3ccccc3nc21	>77	/	?	?
CCS(=O)(=O)N1CCC(C(=O)Nc2cc(Cl)ccc2O)CC1	14*	>57	9%	7%
Nc1c(S(=O)(=O)O)cc(Nc2cccc(S(N)(=O)=O)c2)c2c1C(=O)c1ccccc1C2=O	/	/	-13%[11.4 µM]	-21%[11.4 µM]
COc1ccc(-c2cc(CCCC(=O)NCCc3cc(OC)ccc3OC)no2)cc1	>77	>57	?	32µM*
CCOC(=O)N/N=C1/C[C@@H](O)[C@@H](O)[C@@H]2[C@H]3C(=O)N(c4ccc(F)cc4F)C(=O)[C@@H]3CC[C@H]12	/	/	0%[11.4 µM]	3%[11.4 µM]
SMILES	GBA mod	Bst PK mod	TSHR agonist	HEK293 cAMP ctrl
O[C@@H]1CC[C@H]2Cc3ccccc3N=C21	/	/	-3%	2%
O=C(c1ccco1)N1CCN(S(=O)(=O)c2ccc(C3CCCCC3)cc2)CC1	>77	>57	?	25µM*
CC1CC(C)CN(C(=O)COC(=O)c2cc3ccccc3cc2O)C1 (stereo unspecified)	>77	>57	?	32µM*
Cc1ccc(S(=O)(=O)N=Nc2c(O)[nH]c3cc(O)c(C(=O)O)cc23)cc1	/	/	6%[11.4 µM]	5%[11.4 µM]
O=C(N1CCOCC1)C1(c2ccccc2)CCCCC1	>77	>57	-9%	10%
COC(=O)[C@H](Cc1ccccc1)NC(=O)[C@H]1C[C@@H]1[C@H](NC(=O)OCc1ccccc1)c1ccccc1	/	/	?	16µM*
c1cncc(CNCc2cccnc2)c1	/	/	8%[11.4 µM]	3%[11.4 µM]
CCCCCCCCCCCCOCC1CO1 (stereo unspecified)	/	/	-7%	25%
CCOc1cccc(-c2nnc3sc(COc4ccccc4)nn23)c1	/	>26	/	/
CC(=O)N1CCC2(CC1)CN(Cc1cc(C(F)(F)F)cc(C(F)(F)F)c1)C2	/	/	19%	-3%
COc1ccc(OC)c(NC(=O)C2CCCC2)c1	>77	>57	-12%	2%
O=C(O)CCNc1ccccc1C(=O)O	/	/	0%[11.4 µM]	6%[11.4 µM]
CCOc1cc(C(=O)NC)cc(OCC)c1OCC	>77	>57	3%	-21%
Nc1nc(CN2CCN(Cc3ccc4c(c3)OCO4)CC2)nc(Nc2ccccc2)n1	14*	>57	2%	30%
O=C(O)CSc1ccc([N+](=O)[O-])cc1[N+](=O)[O-]	/	/	5%[11.4 µM]	11%[11.4 µM]

Screening data: PubChem BioAssay, National Center for Advancing Translational Sciences (NCATS)
